According to the supplement of paper PMC6555819:

Experiments:
Experiment in all cases: PBM binding z-score (relative to random genomic background probes); higher = stronger binding; sequences stand for … in GC…GCGATTGACAGCGTAGAATGAAGG
[1] = system: FXR:RXRa (NR concentration 270 nM, RXRa partner concentration 90 nM)
In short: (§1)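 Binding z-scores were set against random background probes. The data came from custom Agilent 4×180K protein-binding microarrays carrying double-stranded probes with 34-nt variable regions, incubated 1 h with ligand-free nuclear receptor dimers. Partner-specific antibodies detected binding, and scanned fluorescence was regression-normalized.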

[2] = system: LXRa:RXRa (NR concentration 270 nM, RXRa partner concentration 90 nM)
In short: as §1

[3] = system: LXRa homodimer (NR concentration 270 nM)
In short: as §1

[4] = system: LXRb:RXRa (NR concentration 270 nM, RXRa partner concentration 90 nM)
In short: as §1

[5] = system: LXRb homodimer (NR concentration 270 nM)
In short: as §1

[6] = system: PPARa:RXRa (NR concentration 270 nM, RXRa partner concentration 90 nM)
In short: as §1

[7] = system: PPARg:RXRa (NR concentration 180 nM, RXRa partner concentration 90 nM)
In short: as §1

[8] = system: PPARg:RXRa 270nM:90nM, anti-RXR (NR concentration 270 nM, RXRa partner concentration 90 nM)
In short: as §1

[9] = system: PPARg:RXRa 30nM:10nM, anti-RXR (NR concentration 30 nM, RXRa partner concentration 10 nM)
In short: as §1

[10] = system: PPARg:RXRa 90nM:30nM, anti-RXR (NR concentration 90 nM, RXRa partner concentration 30 nM)
In short: as §1

[11] = system: PPARg:RXRa DBDmut IVT, anti-RXR (DBD mutation: RXRa K156A/R161A, NR concentration 270 nM, RXRa partner concentration 90 nM)
In short: as §1

[12] = system: PPARg:RXRa IVT, anti-PPARg (NR concentration 270 nM, RXRa partner concentration 90 nM)
In short: as §1

[13] = system: PPARg DBDmut:RXRa IVT, anti-PPARg (DBD mutation: PPARg1 K132A/R137A, NR concentration 270 nM, RXRa partner concentration 90 nM)
In short: as §1

[14] = system: PPARg DBDmut IVT, anti-PPARg (DBD mutation: PPARg1 K132A/R137A, NR concentration 270 nM)
In short: as §1

[15] = system: PPARg homodimer (NR concentration 180 nM)
In short: as §1

[16] = system: PXR:RXRa (NR concentration 270 nM, RXRa partner concentration 90 nM)
In short: as §1

[17] = system: PXR homodimer (NR concentration 270 nM)
In short: as §1

[18] = system: RARa:RXR (NR concentration 270 nM, RXRa partner concentration 90 nM)
In short: as §1

[19] = system: RARa homodimer (NR concentration 270 nM)
In short: as §1

[20] = system: RARb:RXRa (NR concentration 270 nM, RXRa partner concentration 90 nM)
In short: as §1

Sequence | PBM binding z-score [1] | PBM binding z-score [2] | PBM binding z-score [3] | PBM binding z-score [4] | PBM binding z-score [5] | PBM binding z-score [6] | PBM binding z-score [7] | PBM binding z-score [8] | PBM binding z-score [9] | PBM binding z-score [10] | PBM binding z-score [11] | PBM binding z-score [12] | PBM binding z-score [13] | PBM binding z-score [14] | PBM binding z-score [15] | PBM binding z-score [16] | PBM binding z-score [17] | PBM binding z-score [18] | PBM binding z-score [19] | PBM binding z-score [20]
CCTCCAAGGTCAAGGTCAGTGAAAGAGACTCGAA | 7.8 | 5.56 | 1.22 | 4.56 | 0.877 | 5.99 | 6.15 | 6.06 | 2.76 | 4.75 | 2.84 | 4.47 | 0.309 | -0.405 | 3.87 | 4.83 | 1.54 | 5.14 | 2.11 | 5.8
AGTCAAAGTTCACTAGGTAACGTAAGATTCAGCT | 5.37 | 5.1 | 3.04 | 3.17 | 1.11 | 5.11 | 7.61 | 6.5 | 3.74 | 6.12 | 2.87 | 5.16 | 1.07 | 1.01 | 2.38 | 3.71 | 2.66 | 2.74 | 0.986 | 4.72
ATCTCTAAGTAAAAGTTCAGTGAATCCCGAGGAT | 0.433 | 1.11 | 1.36 | 0.807 | 1.04 | 1.6 | 1.9 | 3.87 | 2.04 | 3.47 | -0.124 | 0.598 | 0.919 | 0.992 | 1.15 | 1.72 | 1.61 | 1.19 | 1.33 | 2.33
CTCGAAAGGTCGTGCTCAGGTCAGTATACCAAAC | 5.86 | 5.15 | 1.44 | 4.15 | 0.558 | 5.2 | 3.19 | 4.09 | 1.06 | 2.7 | 1.1 | 2.14 | 1.37 | 1.38 | 3.94 | 5.57 | 1.25 | 6.37 | 0.951 | 4.41
CCAGACCGGTGAAAGGTAACTCAGTCTGGTACGC | -0.0585 | 0.0819 | -0.526 | 0.182 | -0.601 | 2.13 | 2.61 | 4.02 | 1.71 | 3.56 | -0.315 | 1.07 | -1.56 | -0.816 | 0.901 | 0.218 | -0.239 | 0.267 | -0.377 | 0.477
TCATATAAGTAAAGGTGAAAGTCGAACGATATGA | 1 | 1.25 | -0.151 | 1.26 | -0.205 | 2.77 | 1.98 | 2.93 | 3.99 | 3.46 | 2.2 | 1.58 | 1.17 | 1.46 | 0.731 | 0.97 | 0.241 | 1.59 | 0.59 | 1.99
AGGACGAGGGCACGCTGAGTTGATAGCAGAGTAG | 0.954 | 0.423 | -0.584 | 0.138 | -1.02 | 1.45 | 1.2 | 0.43 | -0.0581 | 0.384 | 2.52 | 2.08 | -0.0685 | -0.533 | 0.511 | 1.31 | 0.265 | 0.618 | -0.58 | 2.68
AATACAAGGTCACTAGGCCAGAGTAGGTACGAAT | 7.35 | 6.14 | 4.32 | 4.79 | 2.19 | 6.29 | 8.24 | 6.63 | 3.8 | 6.05 | 4.85 | 6.56 | 2.9 | 1.98 | 3.01 | 3.63 | 0.919 | 4.05 | 1.19 | 5.31
CCTACTCGGCCAAGGTCATTGATCAGTCAAAGCA | 3.57 | 3.69 | 2.12 | 3.18 | 0.93 | 3.52 | 1.32 | 2.35 | 0.335 | 1.69 | 1.8 | 1.68 | -0.0349 | -0.365 | 2.76 | 3.75 | 2.34 | 3.59 | 1.82 | 3.52
ACAATGAGGTTATACGTAGATCAGGGAAGAAAGT | 2.38 | 2.12 | -0.0615 | 1.59 | 0.813 | 2.93 | 1.84 | 1.69 | 0.688 | 0.925 | 2.72 | 1.93 | 1.33 | 1.68 | 0.816 | 1.19 | 0.655 | 1.82 | 0.312 | 1.69
CGTCAAAGTTCAAGGTAACCTAACAGAAAGCAGC | 6.46 | 5.68 | 2.88 | 3.53 | 0.767 | 5.05 | 4.79 | 5.23 | 1.93 | 3.95 | 0.978 | 2.67 | 0.466 | 0.361 | 2.09 | 4.03 | 2.12 | 3.26 | 1.18 | 5.37
GCTTACGGGTCAAATGTTATAGCATGAATAGAAT | 6.7 | 4.31 | 0.0219 | 4.11 | 0.827 | 5.85 | 6.74 | 6.08 | 3.81 | 5.84 | 4.4 | 4.44 | 1.56 | 1.2 | 2.47 | 3.34 | -0.148 | 4.24 | 0.995 | 3.88
CCTACTGGGCCAAAAAGGTCATTGACGCCGATAA | 3.87 | 4.62 | 2.87 | 4.33 | 0.108 | 4.61 | 3.21 | 4.25 | 1.8 | 3.54 | 3.85 | 3.99 | -0.855 | -0.422 | 2.91 | 4.65 | 2.1 | 5.01 | 1.28 | 3.72
TCTTGTAGATCAAAGGTTAACAAAGCCGAAGCCT | 1.99 | 2.08 | -0.0148 | 2.16 | 0.107 | 4.9 | 8.48 | 8.41 | 7.57 | 9.81 | 2.15 | 4.38 | 1.04 | 0.514 | 1.03 | 2.26 | 0.125 | 3.03 | 1.01 | 2.09
